The whole screen tested about 340,000 compounds, of which about 990 (0.29%) were called active. No stated cut-off is given here; in the data, active means activation above about 18%; inactive means the rest. Only a selection was taken, and actives are over-represented in it overall.
The compounds below were run against Mu-type opioid receptor (Homo sapiens) + Delta-type opioid receptor (Homo sapiens) (UniProt P35372+P41143) (assay: agonists of OPRM1-OPRD1 heterodimerization, primary screen, cell-based, luminescence (AID 504326;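 further: 0% = vehicle-treated cells and 100% = reference agonist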)). Settings: cells, at 9.3 µM, active compounds read high.
Mu-type opioid receptor (Homo sapiens) + Delta-type opioid receptor (Homo sapiens), sequence (P35372 whole entry, looked up): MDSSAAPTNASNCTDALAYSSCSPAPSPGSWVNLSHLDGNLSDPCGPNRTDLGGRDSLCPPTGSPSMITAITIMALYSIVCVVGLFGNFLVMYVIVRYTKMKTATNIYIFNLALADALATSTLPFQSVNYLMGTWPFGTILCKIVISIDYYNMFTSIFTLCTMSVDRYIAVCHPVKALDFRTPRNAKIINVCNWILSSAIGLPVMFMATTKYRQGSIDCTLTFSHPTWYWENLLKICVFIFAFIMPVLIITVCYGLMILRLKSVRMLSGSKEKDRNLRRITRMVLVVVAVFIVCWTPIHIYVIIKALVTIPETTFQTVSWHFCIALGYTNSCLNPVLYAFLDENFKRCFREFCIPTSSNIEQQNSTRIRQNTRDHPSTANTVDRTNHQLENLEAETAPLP
Mu-type opioid receptor (Homo sapiens) + Delta-type opioid receptor (Homo sapiens), sequence (P41143 whole entry, looked up): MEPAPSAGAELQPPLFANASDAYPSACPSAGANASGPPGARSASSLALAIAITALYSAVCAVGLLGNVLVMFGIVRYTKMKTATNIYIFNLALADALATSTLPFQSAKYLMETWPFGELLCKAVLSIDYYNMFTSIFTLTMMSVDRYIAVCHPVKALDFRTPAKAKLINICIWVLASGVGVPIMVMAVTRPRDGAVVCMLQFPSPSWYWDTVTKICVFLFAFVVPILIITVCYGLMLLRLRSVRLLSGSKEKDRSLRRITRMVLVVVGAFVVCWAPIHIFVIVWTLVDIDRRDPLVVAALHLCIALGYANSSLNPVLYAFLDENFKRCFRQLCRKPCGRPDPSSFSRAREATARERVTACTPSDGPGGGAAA

activation, active:
Cc1ccc(-n2c(SCC(=O)NCCC3=CCCCC3)nc3n[nH]c(C)c3c2=N)cc1Cl 27.3%
CC(c1cccnc1)N(CCN(C)C)C(=O)Nc1ccc(Cl)c(Cl)c1 (configuration not stated) 35.5%
CN1C(CC(=O)Nc2ccc(Br)cc2)c2ccccc2CC1(C)C (configuration not stated) 77.8%
Cc1ccc2nc(-c3ccncc3)cc(C(=O)Nc3ccncc3)c2c1 24%
CN(C)CCCN(C(=O)c1ccc(S(=O)(=O)N2CCCc3ccccc32)cc1)c1nc2ccc(F)cc2s1 268%
CC(OC(=O)/C=C/c1ccccc1)C(=O)Nc1ccc(C(N)=O)cc1 (configuration not stated) 34.1%
O=C(NC1=CC(=O)c2ccccc2C1=O)c1ccccc1 20%
Cc1ccc(CNC(=O)CC(NC(=O)c2ccccc2)c2ccccc2)cc1 (configuration not stated) 22.7%
CCNS(=O)(=O)c1ccc(NC(=O)Nc2cccc(OC)c2)cc1 62.3%
COC(=O)c1ccc(C23CC4(C2)[C@H](CN(Cc2cccnc2)[C@@H]4c2ccccc2)C3c2ccc(Cl)nc2)cc1 (some centres not stated) 19.2%
CCOC(=O)C1(CC2CCCCO2)CCN(Cc2nc(-c3cccs3)oc2C)CC1 (configuration not stated) 45.6%
CC(C)(C)OC(=O)N1CCC(NC(=O)c2[nH]cnc2C(=O)N[C@@H](Cc2ccccc2)C(=O)OCc2ccccc2)CC1 21.9%
COc1ccc(C(CNCC(=O)Nc2ccccc2F)N(C)C)cc1 (configuration not stated) 149%
Cc1ccc(Nc2ccccc2N)cc1 21.4%

activation, inactive:
COc1cc(/C=N/NC(=O)c2ccoc2C)ccc1OCCN1CCCCC1 -0.79%
CC1CCCCC12NC(=O)N(CC(=O)OCC(=O)NCc1ccc(F)cc1)C2=O (configuration not stated) -0.67%
COc1cccc(-n2c(SCC(=O)NC3CCCCC3)nc3n[nH]c(C)c3c2=N)c1 0.14%
COC(=O)C1=C(O)/C(=C/c2ccc(OCC(=O)Nc3ccccc3)cc2)N=C1C -3.18%
CN(Cc1ccccc1)C(=O)c1ccc(COc2ccccc2)cc1 1.93%
COc1ccc(NC(=O)CCCN2C(=O)C(c3ccccc3)Oc3cccnc32)cc1 (configuration not stated) 2.07%
COC(=O)CCCC1=CC2=C(c3ccccc3)C(=O)C(C)(OC(=O)C3CCCC3)C(=O)C2=CN1c1ccc(OC)cc1 (configuration not stated) -1.53%
Cc1cc(C)c(S(=O)(=O)N2C=CC(C(F)(F)F)=NCC2)c(C)c1 0.24%
COc1ccc(CCNC(=O)CN(c2ccccc2)S(C)(=O)=O)cc1OC 0.27%
O=C(NCc1ccc(Cl)c(Cl)c1)c1cccnc1 0.81%
Nc1ccc(C(=O)Nc2ccccc2N)cc1 2.04%
CCCCNC(=O)CSc1nc2n[nH]c(C)c2c(=N)n1-c1cccc(Cl)c1C 0.12%
C=CCN(C(=O)c1cc(C)cc(C)c1)C1(C(=O)Nc2ccccc2)CCN(C(C)C)CC1 0.59%
CC(OC(=O)/C=C/c1ccccc1)C(=O)NC1CCCCC1C (configuration not stated) -0.81%
CCNC(=O)CN(c1ccc(C)cc1)S(=O)(=O)c1ccc(SC)cc1 -4.37%
N#C/C(=C(/O)Cc1cccc2ccccc12)c1nc2ccccc2s1 -0.06%
Oc1cccc2ccc(/C=C/c3ccc(Br)s3)nc12 1.72%
CC(C)CC(=O)N=C1SC2CS(=O)(=O)CC2N1CCc1ccccc1 (configuration not stated) -2.17%
FC(F)(F)c1ccc2nnc(-c3c(Cl)cccc3Cl)n2c1 -0.01%
COc1ccccc1CNC(=O)c1ccc(Cl)c(S(=O)(=O)N2CCCC2)c1 -1.63%
Cc1ccn(C(CC(=O)c2ccc(Br)cc2)C(=O)O)n1 (configuration not stated) -1.91%
CC1=NNC(=O)C1CCC(=O)N/N=C\c1ccc(Cl)c(Cl)c1 (configuration not stated) -0.87%
COc1ccc(C2Nc3ccccc3C(=O)N2Cc2ccccc2)cc1Cn1nnc2ccccc21 (configuration not stated) 15.1%
C=C(C)COc1ccc(-c2nc(N)ncc2-c2ccccc2OC)c(O)c1 5.76%
Cc1ccc(F)cc1S(=O)(=O)Nc1cccc(C(=O)N2CCCC(C(N)=O)C2)c1 (configuration not stated) 3.39%
COc1ccc(CSc2nnnn2-c2ccc(C(=O)O)cc2)cc1 -1.43%
C=C(C)COc1ccc(-c2ncncc2-c2ccc(OC)cc2)c(O)c1 0.28%
CC1(C)C(C=C(Cl)Cl)C1C(=O)N(Cc1ccc(Cl)cc1)C1CCS(=O)(=O)C1 (configuration not stated) 0.69%
Cc1ccc2cccc(O)c2[n+]1[O-] 4.35%
Cc1ccc(OCCCC(=O)Nc2ccc(S(=O)(=O)Nc3cc(C)nc(C)n3)cc2)cc1 0.21%
O=C(C1CC1)N1N=C2CCCCC2C1(O)C(F)(F)F (configuration not stated) -1.35%
Cc1cccc(OCC(=O)Nc2ccccc2F)c1 -3.72%
CCC(C(=O)OCC(=O)Nc1c(Cl)cc(Cl)cc1Cl)c1ccccc1 (configuration not stated) 6.24%
Cc1ccc(C)c(S(=O)(=O)Nc2cccc(-n3cnnn3)c2)c1 -2.5%
Cc1cccc(N2CCN(C(=O)c3ccccc3NC(=O)C3CCCCC3C(=O)O)CC2)c1 (configuration not stated) -1.68%
CNC(=O)c1[nH]cnc1C(=O)N[C@@H](CC(C)C)C(=O)OC(C)(C)C 0.92%
CN(Cc1ccc(F)cc1)C(=O)CN1C(=O)c2ccccc2S1(=O)=O -2.95%
CCN1CCC2(CC1)N=C(c1ccc(F)cc1)C(=S)N2C(=O)c1ccc(C)cc1 13.8%
COc1ccc(/C=C2/S/C(=N/N=C3\CC4CCC3(C)C4(C)C)NC2=O)cc1 (configuration not stated) 0.11%
CC(NC(=O)C(C)(C)C)C(c1cccs1)N1CCN(Cc2ccccc2)CC1 (configuration not stated) -1.34%
Cc1ccc(OCC(=O)Nc2ccc(N3CCN(C(=O)c4ccco4)CC3)cc2)c(C)c1 2.18%
CCCCN(C(=O)COc1ccc(NC(C)=O)cc1)C1CCS(=O)(=O)C1 (configuration not stated) -1.71%
Cc1ccc(CN2C(=O)N/C(=C/c3cc(C)n(-c4ccccn4)c3C)C2=O)cc1 -1.23%
Cc1ccc(S(=O)(=O)N(Cc2cccc([N+](=O)[O-])c2)C(=O)N2CCN(C)CC2)cc1 2.18%
CCOC(=O)c1c(NC(=O)CNC2CCCc3ccccc32)sc(C(N)=O)c1C (configuration not stated) 9.2%
Cc1ccc(NC(=O)c2oc(=O)c3ccccc3c2-c2ccccc2)c(C)c1 -0.43%
CCOc1ccc(NC(=O)CCS(=O)(=O)c2cccc3nsnc23)cc1 -1.59%
CC(CNc1ccc([N+](=O)[O-])c2cccnc12)Nc1c([N+](=O)[O-])cc(C(F)(F)F)cc1[N+](=O)[O-] (configuration not stated) 0.2%
CCOC(=O)c1sc(NC(=O)C2CSC3(C)CCC(=O)N23)nc1C (configuration not stated) -4.78%
O=C(COc1ccc2ccc(=O)oc2c1)NCC(O)c1ccccc1 (configuration not stated) -1.9%
CC(C)N(Cc1nnc(-c2ccccc2Br)o1)C(=O)c1cc(Cl)nc2ccccc12 -1.2%
O=C(NC1CCC(O)CC1)c1ccc(S(=O)(=O)NCc2ccco2)cc1 (configuration not stated) -2.16%
O=S(=O)(c1ccc(Br)cc1)N1CCC(c2nc3ccccc3[nH]2)CC1 1.07%
COc1ccc2sc(N(CCCN(C)C)C(=O)c3ccc(S(=O)(=O)N(C)C4CCCCC4)cc3)nc2c1 -0.93%
COc1ccc(CCNC(=O)C(Sc2ccccn2)c2ccccc2)cc1OC (configuration not stated) -2.64%
CC(C)(C)OC(=O)CNC(=O)c1[nH]cnc1C(=O)N[C@@H](Cc1ccccc1)C(=O)OCc1ccccc1 14.2%
COCC(=O)Nc1ccc(Br)cc1 -3.01%
C#CC(CCN1CCCCC1)(OC)c1ccccc1 (configuration not stated) -1.1%

From PubChem BioAssay AID504326 (The Scripps Research Institute Molecular Screening Center, 2011)
